“And” between values parts separate entries of the source, which are not always exact repeats. Identical values can stand only once. For some of these results: Entries with a potency or affinity are not part of this list.
Experiments:
Set-up in all cases: scale not given: direction of the effect not stated beside the values
[1] = molecular target: Protein translocase subunit SecA (Escherichia coli (strain K12)) (UniProt P10408); experiment: Assay to Identify E. coli SecA ATPase Inhibitors; format: functional; settings: 30 µM
[2] = molecular target: T1, Ubiquitin-activating enzyme e1, putative (Leishmania donovani (strain BPK282A1)) (UniProt E9BSI1); experiment: Leishmania donovani Ubiquitin Activating Enzyme (LdE1); format: functional; settings: 30 µM
T1 sequence (whole entry): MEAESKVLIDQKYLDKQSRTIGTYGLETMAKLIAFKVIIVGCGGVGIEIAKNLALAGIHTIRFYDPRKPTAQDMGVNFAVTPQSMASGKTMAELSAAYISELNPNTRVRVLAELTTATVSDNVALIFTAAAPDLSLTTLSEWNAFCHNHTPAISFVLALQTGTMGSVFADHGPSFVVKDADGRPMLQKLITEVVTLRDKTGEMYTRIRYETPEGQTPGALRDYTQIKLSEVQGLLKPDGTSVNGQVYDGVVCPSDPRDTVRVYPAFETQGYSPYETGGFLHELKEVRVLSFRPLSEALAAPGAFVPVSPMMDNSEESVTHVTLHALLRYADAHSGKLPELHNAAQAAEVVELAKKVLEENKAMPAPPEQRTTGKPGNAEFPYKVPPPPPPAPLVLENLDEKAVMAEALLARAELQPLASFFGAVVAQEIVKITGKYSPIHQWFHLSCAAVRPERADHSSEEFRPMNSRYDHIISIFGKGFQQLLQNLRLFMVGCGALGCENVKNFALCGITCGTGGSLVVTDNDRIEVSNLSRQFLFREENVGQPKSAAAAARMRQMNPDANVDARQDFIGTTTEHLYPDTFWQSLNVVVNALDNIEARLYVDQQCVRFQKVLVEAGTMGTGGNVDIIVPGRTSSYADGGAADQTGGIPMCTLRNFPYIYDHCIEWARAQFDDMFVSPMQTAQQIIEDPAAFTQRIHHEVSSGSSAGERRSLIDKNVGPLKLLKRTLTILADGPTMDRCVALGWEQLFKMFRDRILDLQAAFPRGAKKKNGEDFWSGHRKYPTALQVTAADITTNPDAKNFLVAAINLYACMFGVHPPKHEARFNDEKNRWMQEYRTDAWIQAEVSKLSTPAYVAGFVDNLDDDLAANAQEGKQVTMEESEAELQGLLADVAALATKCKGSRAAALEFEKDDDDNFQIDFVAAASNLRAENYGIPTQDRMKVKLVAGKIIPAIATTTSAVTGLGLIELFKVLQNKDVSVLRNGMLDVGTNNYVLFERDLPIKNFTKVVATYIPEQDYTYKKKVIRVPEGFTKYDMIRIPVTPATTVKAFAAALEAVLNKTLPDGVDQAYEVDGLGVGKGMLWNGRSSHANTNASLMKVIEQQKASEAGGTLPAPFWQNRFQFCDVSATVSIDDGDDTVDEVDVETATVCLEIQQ

[3] = molecular target: AMP-activated protein kinase, AMPK (Homo sapiens) (UniProt P54646+O43741+P54619+Q9UGJ0+Q9Y478+Q13131+Q9UGI9); experiment: AMP-dependent Kinase enzyme assay. An in vitro enzyme assay that detects ADP turnover that is directly proportional to AMPK activity. This uses naive AMPK that is activated during the assay with MK-8722; format: functional; settings: 30 µM
[4] = molecular target: Sialic acid-binding Ig-like lectin 9 (Homo sapiens) (UniProt Q9Y336); experiment: Hs-Siglec9 ALPHAscreen SOP 20170721; settings: 10 µM
Trypanosoma cruzi = experiment: Trypanosoma cruzi phosphomannomutase and mannose-1-phosphate guanylyltransferase assay; format: functional; settings: 10 µM
[5] = molecular target: T2, Arginase-2, mitochondrial (Homo sapiens) (UniProt P78540); experiment: in vitro enzyme assay to detect the production of urea directly proportional to the activity of Arginase II; format: functional; settings: 33.3 µM; note: in the data most compounds retested in dose-response had high values
T2 sequence (whole entry): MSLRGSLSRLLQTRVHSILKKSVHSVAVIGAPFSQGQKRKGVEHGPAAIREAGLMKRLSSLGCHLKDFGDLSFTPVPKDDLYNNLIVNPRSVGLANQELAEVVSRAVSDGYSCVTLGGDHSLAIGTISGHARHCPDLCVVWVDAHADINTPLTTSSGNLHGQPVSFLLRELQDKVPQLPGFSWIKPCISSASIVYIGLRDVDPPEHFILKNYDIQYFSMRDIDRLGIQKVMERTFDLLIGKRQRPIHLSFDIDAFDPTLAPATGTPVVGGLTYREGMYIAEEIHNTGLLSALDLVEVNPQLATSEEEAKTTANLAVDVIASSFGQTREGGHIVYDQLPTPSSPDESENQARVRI

[6] = molecular target: T3, Proteasome subunit beta (Trypanosoma cruzi) (UniProt O96673); experiment: Trypanosoma cruzi proteasome chymotrypsin-like activity (TcProtChymo) assay.; note: in the data most compounds retested in dose-response had high values; format: functional; settings: 9.37 µM
T3 sequence (whole entry): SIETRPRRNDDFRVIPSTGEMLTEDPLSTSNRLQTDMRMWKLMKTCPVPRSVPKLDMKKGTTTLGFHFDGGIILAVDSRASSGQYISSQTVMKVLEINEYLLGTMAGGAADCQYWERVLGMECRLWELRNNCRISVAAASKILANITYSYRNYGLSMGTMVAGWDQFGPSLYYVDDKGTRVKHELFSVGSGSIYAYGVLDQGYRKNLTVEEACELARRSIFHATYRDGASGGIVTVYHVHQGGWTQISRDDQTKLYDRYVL

Homo sapiens = species: Homo sapiens; experiment: To identify inhibition of the IFN signalling (Jak-Stat) pathway via expression of an eGFP reporter gene under the control of an IFN-stimulated response element (ISRE) containing MxA promoter.; format: functional; settings: 30 µM
[7] = molecular target: T4, Tyrosyl-tRNA synthetase, putative (Trypanosoma cruzi (strain CL Brener)) (UniProt Q4DSP6); experiment: Trypanosoma cruzi tyrosyl tRNA synthetase (TcYRS) _High Tyrosine SOP; format: functional; settings: 30 µM; note: in the data most compounds retested in dose-response had high values
T4 sequence (whole entry): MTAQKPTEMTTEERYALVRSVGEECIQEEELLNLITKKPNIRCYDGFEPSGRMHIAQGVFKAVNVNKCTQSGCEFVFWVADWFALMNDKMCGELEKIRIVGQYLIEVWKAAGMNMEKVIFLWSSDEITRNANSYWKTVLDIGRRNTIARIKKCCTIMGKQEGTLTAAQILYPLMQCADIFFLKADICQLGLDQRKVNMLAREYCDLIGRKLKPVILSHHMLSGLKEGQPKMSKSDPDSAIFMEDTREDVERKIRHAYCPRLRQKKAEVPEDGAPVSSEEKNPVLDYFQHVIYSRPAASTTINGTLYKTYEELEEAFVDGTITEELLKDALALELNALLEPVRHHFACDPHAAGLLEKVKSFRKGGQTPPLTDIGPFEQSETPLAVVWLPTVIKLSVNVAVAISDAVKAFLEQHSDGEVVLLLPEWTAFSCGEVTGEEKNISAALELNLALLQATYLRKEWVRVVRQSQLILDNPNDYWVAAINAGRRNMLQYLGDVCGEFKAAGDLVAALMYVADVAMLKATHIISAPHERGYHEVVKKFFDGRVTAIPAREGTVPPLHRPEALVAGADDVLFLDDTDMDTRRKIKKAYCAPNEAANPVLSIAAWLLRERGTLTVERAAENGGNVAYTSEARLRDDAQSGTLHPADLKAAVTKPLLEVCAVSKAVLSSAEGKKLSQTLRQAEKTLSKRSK

[8] = molecular target: T4, Tyrosyl-tRNA synthetase, putative (Trypanosoma cruzi (strain CL Brener)); experiment: Trypanosoma cruzi tyrosyl tRNA synthetase (TcYRS) SOP; format: functional; settings: 30 µM
[9] = molecular target: Chromo domain-containing protein 1 (Saccharomyces cerevisiae (strain ATCC 204508 / S288c) (Baker's yeast)) (UniProt P32657); experiment: ScCHD-1 Enzyme Inhibition Assay; format: functional; settings: 30 µM; note: in the data most compounds retested in dose-response had high values
N/A = experiment: Trypanosoma cruzi proteasome luciferase counter-screen; format: functional; settings: 9.37 µM

Sequence of Sialic acid-binding Ig-like lectin 9 (Homo sapiens) (Q9Y336 whole entry): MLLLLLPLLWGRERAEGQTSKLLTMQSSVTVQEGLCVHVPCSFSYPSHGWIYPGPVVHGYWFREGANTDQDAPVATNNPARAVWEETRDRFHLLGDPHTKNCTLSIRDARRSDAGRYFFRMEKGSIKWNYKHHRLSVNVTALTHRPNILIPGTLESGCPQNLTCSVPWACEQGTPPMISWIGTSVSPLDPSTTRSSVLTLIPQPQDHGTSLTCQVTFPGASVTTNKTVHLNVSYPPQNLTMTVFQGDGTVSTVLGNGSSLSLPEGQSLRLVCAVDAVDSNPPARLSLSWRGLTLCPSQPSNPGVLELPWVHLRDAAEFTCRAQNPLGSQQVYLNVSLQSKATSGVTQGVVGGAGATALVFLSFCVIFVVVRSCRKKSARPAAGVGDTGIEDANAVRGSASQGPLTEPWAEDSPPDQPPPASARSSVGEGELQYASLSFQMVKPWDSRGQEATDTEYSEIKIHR
Sequence of Chromo domain-containing protein 1 (Saccharomyces cerevisiae (strain ATCC 204508 / S288c) (Baker's yeast)) (P32657 whole entry, the tested form may be a part): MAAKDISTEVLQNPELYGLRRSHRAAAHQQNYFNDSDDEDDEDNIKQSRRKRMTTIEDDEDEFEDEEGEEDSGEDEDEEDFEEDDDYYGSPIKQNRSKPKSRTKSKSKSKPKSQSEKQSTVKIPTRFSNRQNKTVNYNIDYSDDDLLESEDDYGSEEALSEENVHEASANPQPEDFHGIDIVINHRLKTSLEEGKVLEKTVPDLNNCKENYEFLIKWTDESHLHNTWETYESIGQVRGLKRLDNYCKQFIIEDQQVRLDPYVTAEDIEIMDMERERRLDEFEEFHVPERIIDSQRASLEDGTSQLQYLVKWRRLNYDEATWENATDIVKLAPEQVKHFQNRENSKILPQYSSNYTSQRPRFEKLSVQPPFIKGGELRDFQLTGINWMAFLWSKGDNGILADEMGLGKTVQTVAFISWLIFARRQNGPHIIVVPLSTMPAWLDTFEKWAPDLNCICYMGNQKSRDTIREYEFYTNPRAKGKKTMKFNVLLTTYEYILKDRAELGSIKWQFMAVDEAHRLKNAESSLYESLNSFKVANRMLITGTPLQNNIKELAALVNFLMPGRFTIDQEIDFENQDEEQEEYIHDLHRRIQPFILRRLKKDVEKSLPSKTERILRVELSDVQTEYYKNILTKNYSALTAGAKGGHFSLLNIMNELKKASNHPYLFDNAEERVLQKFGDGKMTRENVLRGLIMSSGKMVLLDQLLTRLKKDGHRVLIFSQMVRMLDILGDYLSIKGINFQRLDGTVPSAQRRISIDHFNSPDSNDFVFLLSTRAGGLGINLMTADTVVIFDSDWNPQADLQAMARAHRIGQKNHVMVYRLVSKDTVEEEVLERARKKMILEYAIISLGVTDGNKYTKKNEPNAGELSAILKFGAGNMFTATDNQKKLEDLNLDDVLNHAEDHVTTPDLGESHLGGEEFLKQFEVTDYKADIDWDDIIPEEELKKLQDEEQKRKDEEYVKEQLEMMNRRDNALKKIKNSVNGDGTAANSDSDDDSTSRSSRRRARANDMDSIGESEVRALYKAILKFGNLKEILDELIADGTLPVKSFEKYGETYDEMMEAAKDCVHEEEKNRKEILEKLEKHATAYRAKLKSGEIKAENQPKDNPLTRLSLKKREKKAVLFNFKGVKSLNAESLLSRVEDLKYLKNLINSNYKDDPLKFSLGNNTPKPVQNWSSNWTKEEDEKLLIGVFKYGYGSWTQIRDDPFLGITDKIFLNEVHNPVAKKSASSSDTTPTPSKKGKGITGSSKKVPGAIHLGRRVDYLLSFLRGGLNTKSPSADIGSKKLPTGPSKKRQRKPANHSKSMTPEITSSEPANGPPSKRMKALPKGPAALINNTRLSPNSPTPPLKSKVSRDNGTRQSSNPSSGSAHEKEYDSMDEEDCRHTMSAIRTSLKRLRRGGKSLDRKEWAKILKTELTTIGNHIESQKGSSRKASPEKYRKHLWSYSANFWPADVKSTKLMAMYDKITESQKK
Sequence of Protein translocase subunit SecA (Escherichia coli (strain K12)) (P10408 whole entry): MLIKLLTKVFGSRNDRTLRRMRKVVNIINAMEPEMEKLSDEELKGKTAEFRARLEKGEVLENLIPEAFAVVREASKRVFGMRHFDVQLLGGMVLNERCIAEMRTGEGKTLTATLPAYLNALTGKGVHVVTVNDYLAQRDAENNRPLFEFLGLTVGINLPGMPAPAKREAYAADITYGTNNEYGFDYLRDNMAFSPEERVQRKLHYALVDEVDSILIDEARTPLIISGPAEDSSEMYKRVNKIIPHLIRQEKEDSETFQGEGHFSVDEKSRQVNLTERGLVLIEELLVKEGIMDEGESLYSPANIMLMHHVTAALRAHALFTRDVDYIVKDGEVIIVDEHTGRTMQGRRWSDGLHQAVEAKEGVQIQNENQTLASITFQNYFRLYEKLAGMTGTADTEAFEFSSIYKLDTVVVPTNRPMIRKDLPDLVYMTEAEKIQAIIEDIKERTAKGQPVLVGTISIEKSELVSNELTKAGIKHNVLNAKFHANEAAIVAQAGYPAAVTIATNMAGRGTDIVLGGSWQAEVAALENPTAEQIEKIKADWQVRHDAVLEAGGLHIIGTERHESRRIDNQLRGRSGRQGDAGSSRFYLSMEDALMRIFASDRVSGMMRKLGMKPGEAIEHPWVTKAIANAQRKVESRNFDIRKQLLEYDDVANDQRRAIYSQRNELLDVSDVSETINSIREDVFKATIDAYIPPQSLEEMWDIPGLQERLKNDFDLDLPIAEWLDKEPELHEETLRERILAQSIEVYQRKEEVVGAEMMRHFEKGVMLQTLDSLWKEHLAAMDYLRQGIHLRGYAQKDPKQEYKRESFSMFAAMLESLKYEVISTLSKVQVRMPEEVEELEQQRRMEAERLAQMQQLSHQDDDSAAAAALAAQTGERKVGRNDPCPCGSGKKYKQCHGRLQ

| Structure (SMILES) | Percent Effect [1] | Percent Effect [2] | Percent Effect [3] | Percent Effect [4] | Percent Effect (Trypanosoma cruzi) | Percent Effect [5] | Percent Effect [6] | Percent Effect (Homo sapiens) | Percent Effect [7] | Percent Effect [8] | Percent Effect [9] | Percent Effect (N/A) |
| --- | --- | --- | --- | --- | --- | --- | --- | --- | --- | --- | --- | --- |
| Cn1nnc2c1C(COCC1CC1)CN(C(=O)Cc1ccsc1)C2 (stereo unspecified) | -5.15% | 23.4% | -3.67% | 0.591% | 4.63% | -3.23% | 9.57% | 4.27% | -1.06% | 14.1% | -12.5% | – |
| CC(=O)N1CCC[C@H]1C(=O)NCCOc1cccc(Cl)c1 | -0.692% | 7.79% | -8.32% | -3.36% | 4.31% | 4.98% | 13.7% | 12.4% | 6.8% | 24.4% | -9.94% | – |
| c1ccc(C[C@H]2[C@H](N3CCOCC3)CCN2Cc2cccnc2)cc1 | -1.09% | 2.67% | 3.8% | 7.7% | -5.21% | -56.1% | 4.1% | -7.93% | 1.04% | 12.5% | -4.71% | – |
| CC1c2ncc(COc3cccnc3)n2CCN1C(=O)C1=CCCC1 (stereo unspecified) | -4.3% | 12% | -0.286% | 5.22% | -2.75% | -1.58% | 9.43% | 16.6% | 7.41% | 10.3% | -7.55% | – |
| O=C(NC1(c2cccc(F)c2)CCOCC1)c1cc[nH]n1 | -4.6% | 5.2% | 0.0633% | 4.75% | 0.885% | -23.4% | 5.32% | 4.47% | 2.15% | 3.7% | -1.53% | – |
| CCOc1ccc(-n2nnc(C(=O)O)c2-c2ccccn2)cc1 | -1.24% | 7.89% | 4.82% | -2.3% | 0.487% | 0% | 29.2% | 5.63% | 3.19% | 13% | -4.17% | – |
| CNS(=O)(=O)Cc1ccc(CNc2cncc(-n3cccn3)n2)cc1 | -1.63% | 18.2% | 3.34% | 6.42% | 5.24% | 0% | – | 18.8% | 7.77% | 24.4% | -12.2% | 16.1% and 14.8% |
| CSCCCNC(=O)Nc1cccc(-c2nccn2C)c1 | -3.41% | 6.94% | -0.0628% | 2.76% | -0.0972% | 1.32% | 16.8% | 10.7% | 1.05% | 2.56% | -2.41% | – |
| Cc1nn(C)c(C)c1C1COCCN1C(=O)c1n[nH]c2ccccc12 (stereo unspecified) | -1.74% | 18.2% | 2.92% | -4.32% | 6.74% | -0.712% | – | -8.49% | 5.83% | 21.9% | -7.82% | 17.2% and 17.5% |
| Cc1cc(C(F)(F)F)nn1C(C)C(=O)Nc1ccncc1 (stereo unspecified) | -1.07% | 25.3% | -4.73% | -5.25% | -0.982% | -12.2% | 8.87% | 13.8% | 2.12% | 12.8% | -9.26% | – |
| Cc1noc(C)c1CN1C[C@@H]2COC[C@H](C(=O)N3CCCCO3)[C@@H]2C1 | -5.77% | 8% | 8.79% | -0.115% | -5.12% | -1.17% | 7.31% | 3.63% | 6.38% | 8.97% | -0.163% | – |

From ChEMBL document CHEMBL3988442, “University of Dundee, Small-Polar-MMV Screening Library” (2021)
